The source of these data is PubChem BioAssay AID720555 (National Center for Advancing Translational Sciences (NCATS), 2013).

The structures appear in SMILES notation. Where “and” joins values, the source holds several entries; their conditions need not be identical. Equal entries are not always repeated. Results filed as inconclusive are left out. Calls of active or inactive are those of the source. Calls come from the whole dose curve; as a rule, active = well fitted inhibition curve with a large enough effect; inconclusive = small, poorly fitted or top-dose-only effect; inactive = no such curve, though single readings can be large or run the other way.

RecQ-like DNA helicase BLM (Homo sapiens), sequence (P54132 whole entry, looked up): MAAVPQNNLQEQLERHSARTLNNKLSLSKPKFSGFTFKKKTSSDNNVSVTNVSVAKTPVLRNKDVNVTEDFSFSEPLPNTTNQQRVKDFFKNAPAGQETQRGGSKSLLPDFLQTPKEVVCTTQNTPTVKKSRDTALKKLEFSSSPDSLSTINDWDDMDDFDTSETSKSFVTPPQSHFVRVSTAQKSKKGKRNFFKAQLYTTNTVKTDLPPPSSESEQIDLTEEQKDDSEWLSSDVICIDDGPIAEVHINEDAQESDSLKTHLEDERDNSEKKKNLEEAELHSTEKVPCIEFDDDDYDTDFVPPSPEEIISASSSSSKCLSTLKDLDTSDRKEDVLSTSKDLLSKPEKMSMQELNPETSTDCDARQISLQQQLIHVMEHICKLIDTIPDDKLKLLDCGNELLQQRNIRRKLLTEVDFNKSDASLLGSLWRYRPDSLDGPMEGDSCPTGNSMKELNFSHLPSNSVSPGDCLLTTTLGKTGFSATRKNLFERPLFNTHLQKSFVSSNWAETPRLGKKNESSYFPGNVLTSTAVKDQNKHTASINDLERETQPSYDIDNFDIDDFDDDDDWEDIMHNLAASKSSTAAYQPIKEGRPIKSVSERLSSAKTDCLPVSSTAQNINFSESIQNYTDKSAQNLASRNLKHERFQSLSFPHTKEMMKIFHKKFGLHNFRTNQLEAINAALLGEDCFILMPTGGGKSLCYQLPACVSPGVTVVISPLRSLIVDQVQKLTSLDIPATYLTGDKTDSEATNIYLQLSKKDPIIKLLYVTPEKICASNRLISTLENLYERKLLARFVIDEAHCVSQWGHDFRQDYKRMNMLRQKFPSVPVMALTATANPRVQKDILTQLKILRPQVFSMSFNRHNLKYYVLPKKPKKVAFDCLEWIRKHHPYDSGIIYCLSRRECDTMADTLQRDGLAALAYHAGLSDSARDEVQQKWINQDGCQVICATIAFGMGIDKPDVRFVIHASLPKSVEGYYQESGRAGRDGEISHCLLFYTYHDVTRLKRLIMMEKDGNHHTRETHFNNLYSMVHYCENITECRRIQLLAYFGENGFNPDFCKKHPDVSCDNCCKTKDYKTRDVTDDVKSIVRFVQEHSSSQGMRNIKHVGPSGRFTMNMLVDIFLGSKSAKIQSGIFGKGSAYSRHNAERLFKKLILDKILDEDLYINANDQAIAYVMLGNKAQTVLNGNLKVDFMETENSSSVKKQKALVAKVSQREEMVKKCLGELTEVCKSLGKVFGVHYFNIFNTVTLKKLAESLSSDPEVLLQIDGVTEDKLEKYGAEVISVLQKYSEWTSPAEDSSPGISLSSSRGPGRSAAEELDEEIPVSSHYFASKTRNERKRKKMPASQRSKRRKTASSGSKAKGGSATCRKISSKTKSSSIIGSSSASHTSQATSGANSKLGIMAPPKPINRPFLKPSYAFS

The assay concerns the target RecQ-like DNA helicase BLM (Homo sapiens) (UniProt P54132). The experiment in a line: qHTS for Inhibitors of Bloom's syndrome helicase (BLM): Helicase DNA unwinding fluorescent orthogonal confirmatory assay for SAR. Particulars: fluorescence, orthogonal confirmation; series mostly up to 55.6 µM; activity change, negative = inhibition: at the top concentration. Summed up: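 Gel-based orthogonal unwinding test: native PAGE separated substrate from single-stranded product of a fluorescent DNA duplex processed by purified BLM (2mM ATP, 50mM NaCl, room temperature). Bands were quantified and normalised against no-enzyme and no-inhibitor wells.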
Consider `O=C(NCc1ccccc1)Nc1nnc(-c2ccncc2)s1`, for which the “activity change, negative = inhibition” value was -10.1% (inactive).
On to `O=C(Nc1ccc(Cl)c(Cl)c1)Nc1nnc(-c2ccncc2)s1`, for which the Potency was 1.58 µM (active).
As to `O=C(Nc1ccc(F)c(C(F)(F)F)c1)Nc1nc(-c2ccncc2)cs1`, the “activity change, negative = inhibition” value was -3.13% [at 53.6 µM] (inactive).
For `O=C(Nc1ccc(F)c(C(F)(F)F)c1)Nc1nnc(-c2cccnc2)s1`, the Potency is 3.55 µM (active).
Still for that read-out and setting: with `Cc1cc(NC(=O)Nc2cccc(-c3ccncc3)n2)ccc1Cl` the figure was 4.47 µM (active) and 3.55 µM (active); with `N#Cc1cccc(NC(=O)Nc2nnc(-c3ccncc3)s2)c1`, 8.91 µM (active); with `O=C(Nc1ccc2ccccc2c1)Nc1cccc(-c2ccncc2)n1`, 8.91 µM (active).
As to `O=c1c(Nc2ccc(Br)c(Br)c2)c(Nc2nnc(-c3ccncc3)s2)c1=O`, the Potency was 6.31 µM (active).
Consider `O=C(Nc1ccc(Cl)nc1)Nc1nnc(-c2ccncc2)s1`, for which the Potency was 6.31 µM (active).
Regarding `N#Cc1cc(NC(=O)Nc2nnc(-c3ccncc3)s2)ccc1Cl`, the Potency was 0.398 µM (active).
Turning to `N#Cc1ccc(NC(=O)Nc2nnc(-c3ccncc3)s2)cc1`, the Potency was 7.94 µM (active).
Consider `Cc1cc(NC(=O)Nc2nnc(-c3ccncc3)s2)ccc1-c1cn[nH]c1`, for which the Potency is 11.2 µM (active).
Regarding `O=C(Nc1ccc(Br)c(Br)c1)Nc1cccc(-c2ccncc2)n1`, the Potency is 0.891 µM (active).
In the case of `Cc1cc(NC(=O)Nc2cccc(-c3ccncc3)n2)ccc1Br`, the Potency is 12.6 µM (active).
For `CCOC(=O)c1cccc(NC(=O)Nc2nnc(-c3ccncc3)s2)c1`, the “activity change, negative = inhibition” value is 10.3% (inactive).
`CC(C)(C)NC(=O)Nc1nnc(-c2ccncc2)s1`: the “activity change, negative = inhibition” value is 5.44% (inactive).
For `O=C(Nc1ccc(F)c(C(F)(F)F)c1)Nc1ccc(-c2ccncc2)s1`, the “activity change, negative = inhibition” value is -13.1% [at 53.6 µM] (inactive).
